UDG counterscr = UDG inhibition counter-screen; FRET deamination/UDG coupled assay, UDG read, 4 h; Potency, µM (top dose mostly 115 µM), actives largely listed as inhibitors; 91,000 compounds, 0.14% hits; note: nearly all actives have a fitted effect of over 65% in size
AID inh = activation induced cytidine deaminase inhibition; Q9GZX7; AID deamination FRET fluorescence, UDG-coupled, 4 h; Potency, µM (top dose mostly 115 µM), hits mostly inhibitors; 91,000 compounds, 0.32% hits; AID 1347428; note: nearly all actives have a fitted effect of over 25% in size
Target sequence (Q9GZX7 whole entry, looked up): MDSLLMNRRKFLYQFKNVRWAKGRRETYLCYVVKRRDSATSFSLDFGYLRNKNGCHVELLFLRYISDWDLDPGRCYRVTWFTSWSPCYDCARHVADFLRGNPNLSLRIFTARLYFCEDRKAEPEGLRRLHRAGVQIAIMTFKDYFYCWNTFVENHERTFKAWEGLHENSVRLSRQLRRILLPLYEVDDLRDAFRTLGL
A number is an active result; ! = a repeat was not active. An excerpt weighted towards active compounds, which were near 0.4% of everything screened. Calls come from the whole dose curve; as a rule, active = well fitted curve in the direction sought with a large enough effect; inconclusive = small, poorly fitted or top-dose-only effect, or another doubt; inactive = no such curve, though single readings can be large; an effect the other way counts as inactive or inconclusive.

Cc1nc2c(C(=O)NCCc3ccccc3)c[nH]n2c(=O)c1Cc1ccc(F)cc1Cl was read as UDG counterscr inactive and AID inh inactive.
CCN(CC)C(=O)c1sc2c(c1C)c(=O)n(-c1ccc(Cl)c(Cl)c1)c(=O)n2Cc1cc(=O)n2ccccc2n1 was read as UDG counterscr inconclusive and AID inh 89.1µM.
`CCOc1ccc(NC(=O)CC2Nc3cccc4cccc(c34)NC2=O)cc1` (stereo unspecified) gave UDG counterscr inconclusive and AID inh 50µM.
Cc1ccc(NC(=O)CSc2nc3ccc(Br)cc3[nH]2)c(C)c1 was read as UDG counterscr inactive and AID inh inactive.
For CCOc1cc(CNc2ccc(O)cc2)ccc1OCc1ccc(Cl)cc1 the results were UDG counterscr inactive and AID inh inconclusive.
`CCOc1ccc2nc(N3CCC(C(=O)Nc4c(C)cccc4C)CC3)sc2c1` gave UDG counterscr inactive and AID inh inactive.
Screening CSc1ncc(C(=O)Nc2ccccc2C(=O)c2ccccc2)c(C(F)(F)F)n1 returned UDG counterscr inactive and AID inh inactive.
Screening COc1ccc(Nc2nc3ccccc3nc2NS(=O)(=O)c2ccc(Cl)cc2)cc1OC returned UDG counterscr inactive and AID inh 79µM!.
`CCc1ccc(NS(=O)(=O)c2cc(-c3cnc(C4CC4)o3)ccc2C)cc1` gave UDG counterscr inactive and AID inh inactive.
Cc1cccc(N2CCN(C(=O)c3cc4c(=O)n(C)c5ccccc5c4s3)CC2C)c1 (stereo unspecified) was read as UDG counterscr inactive and AID inh inactive.
Screening Cc1ccc(Cl)cc1N1CCN(C(=O)c2cnc(N3CCOCC3)c3ccccc23)CC1 returned UDG counterscr inconclusive and AID inh 22.4µM.
`Cc1ccc(Nc2nc(C(=O)N3CCC(C(=O)NCc4ccccc4)CC3)cs2)cc1` gave UDG counterscr inactive and AID inh inactive.
`COc1ccccc1Cn1cc(C(=O)c2ccc(Cl)cc2)c(=O)c2ccccc21` gave UDG counterscr inactive and AID inh inactive.
`Cc1ccc(Cl)cc1N1CCN(C(=O)c2cc3ccc4cccnc4c3[nH]2)CC1` gave UDG counterscr inactive and AID inh 22.4µM.
Screening CCCC(=O)N1CC(=O)Nc2ccc(Cl)cc2C1c1ccc(F)cc1 (stereo unspecified) returned UDG counterscr inactive and AID inh inactive.
CCOCCCNC(=O)CCc1nnc2ccc(N3CCN(c4cccc(OC)c4)CC3)nn12 was read as UDG counterscr inactive and AID inh inactive.
`COc1ccc(C(=O)Nc2nc3c(s2)CCc2cc(OC)ccc2-3)cc1` gave UDG counterscr 79.4µM and AID inh inactive.
CCN1CCN(c2oc(COc3ccc(F)cc3)nc2C#N)CC1 was read as UDG counterscr inactive and AID inh inactive.
Cc1cc(N(C)Cc2ccccc2)n2nc(-c3ccc(C(C)(C)C)cc3)nc2n1 was read as UDG counterscr inactive and AID inh 35µM.
`C/C(=N/Nc1cccc([N+](=O)[O-])c1)c1ccccn1` gave UDG counterscr inactive and AID inh inactive.
For N[C@@H](CCC(=O)N[C@H](CSN=O)C(=O)NCC(=O)O)C(=O)O the results were UDG counterscr inactive and AID inh inactive.
Screening O=C1C(SCCO)=C(SCCO)C(=O)c2ccccc21 returned UDG counterscr inactive and AID inh 11µM.
Cc1nc2nc(C)c(CCC(=O)NCc3cccc(Cl)c3)c(C)n2n1 was read as UDG counterscr inactive and AID inh inactive.
`CCn1c(=O)cc(OCC(=O)N(C)c2ccc(OC)cc2)c2ccccc21` gave UDG counterscr inactive and AID inh inactive.
`CCN(C(=S)Nc1cc(S(=O)(=O)N(C)C)ccc1C)c1cccc2ccccc12` gave UDG counterscr inconclusive and AID inh 79µM.
`COc1cccc(Cn2cc(C(=O)c3ccc(Cl)cc3)c(=O)c3ccccc32)c1` gave UDG counterscr inactive and AID inh 28.2µM.
COc1ccc(Cn2c(=O)c3oc4ccccc4c3n(CC(=O)Nc3c(C)cccc3C)c2=O)cc1 was read as UDG counterscr inactive and AID inh inactive.
For Cc1oc(-c2ccccc2Cl)nc1CS(=O)(=O)CC(=O)NC(C)c1ccccc1 (stereo unspecified) the results were UDG counterscr inactive and AID inh inconclusive.
For O=C1c2c(O)ccc(O)c2C(=O)c2c(NCCNCCO)ccc(NCCNCCO)c21 the results were UDG counterscr 39.8µM and AID inh 10µM.
For COC(=O)NCC(=O)NC(c1ccccc1)C(C)C (stereo unspecified) the results were UDG counterscr inactive and AID inh inactive.
Screening CC(C)(C)OC(=O)N1CCC(c2c(C(=O)N3CCC(c4ccccc4)C3)cnn2-c2cccc(Cl)c2)CC1 (stereo unspecified) returned UDG counterscr inconclusive and AID inh 39.8µM.
For O=C(Nc1cccc(Cl)c1)c1c(NC(=O)C(F)(F)F)sc2c1CCCC2 the results were UDG counterscr inactive and AID inh inconclusive.
For CC(C)N(C(=O)c1cccc(I)c1)C(C)C the results were UDG counterscr inactive and AID inh inactive.
For CCc1ccc(S(=O)(=O)c2nnn3c2nc(N2CCC(C(N)=O)CC2)c2cc(Cl)ccc23)cc1 the results were UDG counterscr inactive and AID inh 25µM.
`O=C(OCc1cc2ccccc2[nH]c1=O)c1ccco1` gave UDG counterscr inactive and AID inh inactive.
`Cc1ccc(C2CCN(C(=O)c3cnn(-c4ccc(C)cc4)c3C3CCN(C(=O)OC(C)(C)C)CC3)C2)cc1` (stereo unspecified) gave UDG counterscr inactive and AID inh inactive.
For CC(=O)N1CCc2c(sc3c2c(=O)n(-c2ccccc2Cl)c(=O)n3Cc2cccc(C)c2)C1 the results were UDG counterscr inconclusive and AID inh 35.5µM.
`CN(C)CCCNc1cc(N2CCN(C3CCCCC3)CC2)c2noc3c2c1C(=O)c1ccccc1-3` gave UDG counterscr inactive and AID inh 39.8µM.
For COc1ccccc1NC(=O)CN(c1ccc(C(C)C)cc1)S(=O)(=O)c1c(C)noc1C the results were UDG counterscr inactive and AID inh inconclusive.
`Clc1cnc(N/N=C/c2ccc(Br)cc2)c(Cl)c1` gave UDG counterscr inactive and AID inh inactive.
O=C(NCC(c1cccnc1)N1CCc2ccccc21)c1ccc(Cl)cc1 (stereo unspecified) was read as UDG counterscr inactive and AID inh inconclusive.
Screening COC(=O)CSc1nc2c(c(-c3cccs3)c1C#N)CCCC2 returned UDG counterscr inactive and AID inh inactive.
`COC(=O)c1ccccc1NS(=O)(=O)c1cc2c3c(c1)CC(=O)N3CCC2` gave UDG counterscr inconclusive and AID inh inactive.
For CCC(C(=O)NCc1cccc(Br)c1)n1nc(C)c2c(C)n(-c3ccccc3)nc2c1=O (stereo unspecified) the results were UDG counterscr inactive and AID inh inconclusive.
`CCc1ccc2c(c1)NC(c1ccc(OC)cc1)=NC(c1ccncc1)=N2` gave UDG counterscr 89µM and AID inh inconclusive.
COc1ccc(C(=O)NCC(c2cccnc2)N2CCc3ccccc32)cc1 (stereo unspecified) was read as UDG counterscr inactive and AID inh 100µM.
For COc1ccc(-c2nc(C)c(CCNS(=O)(=O)c3ccc(F)cc3)s2)cc1OC the results were UDG counterscr inactive and AID inh inactive.
Screening Cc1cccc(N2CCN(C(=O)c3ccc4c(c3)c(C)c(C)n4C)CC2)c1C returned UDG counterscr inactive and AID inh inactive.
Screening CCC(CC)C(=O)Nc1c(C(=O)N2CCN(c3ccccc3)CC2)oc2ccccc12 returned UDG counterscr inactive and AID inh inactive.
For COc1ccc(NC(=O)Nc2cn(CC(C)C)c(=O)c3ccccc23)c(OC)c1 the results were UDG counterscr inactive and AID inh inactive.

Compound activity: PubChem, National Center for Advancing Translational Sciences (NCATS)
